Compound activity (PubChem BioAssay)
PME-1 inh: blocks human protein phosphatase methylesterase 1; recombinant PME-1, FP-Rh probe fluorescence polarization; inhibition, % at 5.9 µM; Q9Y570; hit rate 0.53% among 320,000; AID 2130;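 active means inhibition above the campaign mean of all compounds plus 3 SD, cut at about 26% in these data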;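 further: competitive labeling of PME-1 active site by serine hydrolase directed probe; inhibitors block probe labeling so polarization falls and inhibition rises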
LYPLA2 inh: counter-screen for PME1 inhibitors: inhibitors of human LYPLA2; hit rate 0.38% among 320,000; recombinant LYPLA2, FP-Rh probe fluorescence polarization; AID 2177; O95372; inhibition, % at 5.9 µM;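 active means inhibition above the screen-wide mean plus 3 SD, limit set per campaign, cut at about 26% in these data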
Target sequence (O95372 whole entry, looked up): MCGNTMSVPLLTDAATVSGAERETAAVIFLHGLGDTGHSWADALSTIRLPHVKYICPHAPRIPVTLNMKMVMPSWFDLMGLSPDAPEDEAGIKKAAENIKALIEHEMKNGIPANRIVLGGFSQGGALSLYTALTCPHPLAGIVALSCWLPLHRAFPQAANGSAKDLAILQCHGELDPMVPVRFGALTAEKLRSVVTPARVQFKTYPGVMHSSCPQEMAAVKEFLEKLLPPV
Fam108B inh: Fam108B inhibition, counter-screen for RBBP9 inhibitors. recombinant Fam108B, FP-Rh probe fluorescence polarization. inhibition, % at 9.51 µM. hit rate 0.33% among 300,000. AID 1947;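 active means inhibition above the screen mean inhibition plus 3 SD, computed separately per campaign, cut at about 18% in these data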;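 further: inhibitors lower polarization as less probe binds the enzyme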
GSTO1 counter: blocks human GSTO1 in RBBP9 counter-screen | P78417 | hit rate 1.1% among 300,000 | inhibition, % at 5.96 µM | recombinant GSTO1, activity-based probe fluorescence polarization;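 active means inhibition above the campaign mean inhibition plus 3 SD, cut at about 35% in these data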
PAD4 inh: blocks human protein arginine deiminase 4; recombinant PAD4, RCA probe fluorescence polarization; inhibition, % at 6.36 µM; hit rate 0.41% among 330,000;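 active means percent inhibition above a cutoff equal to the mean of all tested compounds plus 3 SD, cut at about 15% in these data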
LYPLA1 inh: blocks human lysophospholipase 1, a PME1 counter-screen; recombinant LYPLA1, FP-Rh probe fluorescence polarization; inhibition, % at 5.9 µM; hit rate 0.16% among 320,000; AID 2174;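 active means inhibition above the mean of all tested compounds plus 3 SD, set per campaign, cut at about 14% in these data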;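 further: inhibitors block serine hydrolase probe labeling of LYPLA1 so polarization falls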
Target sequence (O75608 whole entry, looked up): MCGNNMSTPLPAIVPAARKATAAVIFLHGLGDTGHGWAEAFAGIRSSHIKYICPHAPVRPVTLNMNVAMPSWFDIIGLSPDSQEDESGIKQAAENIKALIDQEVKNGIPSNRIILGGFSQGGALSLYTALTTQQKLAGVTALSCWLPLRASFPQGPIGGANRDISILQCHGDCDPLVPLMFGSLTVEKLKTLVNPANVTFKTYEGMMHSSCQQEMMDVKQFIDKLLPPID
Fam108b confirm: Fam108b (mouse) hydrolase inhibition, confirmation assay; hit rate 44% among 930; recombinant Fam108b, FP-Rh probe fluorescence polarization; AID 1978; inhibition, % at 9.51 µM; shares compounds with Fam108B inh;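 active means inhibition above a limit from the primary screen, the mean over all compounds plus 3 SD, cut at about 19% in these data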;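 further: inhibitors free the probe so polarization falls as inhibition rises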
Fam108b ABPP HTS: mouse ABHD17B inhibition | shares compounds with Fam108B inh | recombinant Fam108b, gel-based ABPP, fluorophosphonate probe | inhibition, % at 20 µM | hit rate 44% among 260; in the data active means inhibition above about 40%
GSTO1 inh conf: GSTO1 (human) inhibition, confirmation; shares compounds with GSTO1 counter; recombinant GSTO1, probe fluorescence polarization; inhibition, % at 5.96 µM; hit rate 54% among 2,400;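 active means inhibition above the primary screen's cutoff, its mean inhibition plus 3 SD, cut at about 35% in these data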;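 further: loss of polarization as inhibitors block binding of rhodamine sulfonate ester activity probe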
A number is an active result; - = inactive; . = no result shown. Rows were chosen to be rich in hits. Some 1.8% of all compounds tested hit in one or more screens of this group.

SMILES	PME-1 inh	LYPLA2 inh	Fam108B inh	GSTO1 counter	PAD4 inh	LYPLA1 inh	Fam108b confirm	GSTO1 inh conf	others
O=C(NCc1ccncc1)C1CCN(S(=O)(=O)c2ccccc2)CC1	-	-	-	-	-	-	.	.
CCN=c1scc(C)n1/N=C/c1cc(Br)c(O)c(Br)c1	-	-	21	46	-	-	-	-
CC(=O)c1ccc(NC(=O)c2ccc3nc(-c4ccco4)c(-c4ccco4)nc3c2)cc1	-	-	40	68	-	-	29	-
Cc1noc(C)c1S(=O)(=O)N(C)C[C@H]1Oc2c(cccc2N(C)C)C(=O)N([C@H](C)CO)C[C@@H]1C	.	.	.	.	-	.	.	.
O=S(=O)(O)c1cc(O)c2c(O)c(N=Nc3cc(Cl)ccc3O)c(S(=O)(=O)O)cc2c1	-	-	24	62	-	-	-	73
O=[N+]([O-])c1ccc(N/N=C/c2c[nH]c3ccccc23)cc1	-	-	-	-	-	-	.	.
CC1=NN(c2cccc([N+](=O)[O-])c2)C(=O)C1	-	-	-	-	-	-	.	.
O=C(Nc1ccccc1)c1ccc2nc(-c3ccco3)c(-c3ccco3)nc2c1	-	-	48	57	-	-	-	-
Cc1ccc(NC2=C(Cl)C(=O)OC2OC(=O)c2ccccc2)c(C)c1 (stereo not given)	-	-	-	-	-	-	.	.
Cc1ccc(C(=O)N2CCN(c3ncccn3)CC2)o1	-	-	-	-	-	-	.	.
O=C(NCCO)Nc1ccc2nc(-c3ccco3)c(-c3ccco3)nc2c1	-	-	68	65	18	-	45	42	Fam108b ABPP HTS=-
COC(=O)c1ccc(=O)c2nc3/c(=C/O)c(O)cc(=O)c3[nH]c12	-	-	33	75	-	-	49	71
COc1ccc(-c2oc(NC(=O)CCl)c(C#N)c2-c2ccc(OC)cc2)cc1	42	-	22	76	-	-	34	86	Fam108b ABPP HTS=-
COc1cc(C2Nc3cccc4cccc(c34)N2)cc(OC)c1OC(C)=O	-	-	34	49	-	-	-	-
Cc1ccc2nc(/C(C#N)=C/c3ccc(O)c(O)c3)[nH]c2c1	29	-	31	46	-	-	-	51
COC/C=C/C1=CC2=CC(=O)C(C)(OC(=O)c3cnc4ccccc4n3)C(=O)C2=CN1Cc1ccccc1 (stereo not given)	-	-	-	-	-	-	.	.
O=C(Nc1ccc(N2CCN(C(=O)c3ccccc3)CC2)cc1)c1cccnc1	-	-	-	-	-	-	.	.
Oc1ccc(N=Cc2ccc(OCc3ccccc3)cc2)cc1	27	-	20	86	-	-	-	-
COc1c(O)c(O)c2oc(-c3ccccc3)cc(=O)c2c1OC	-	-	-	-	-	-	.	.
Oc1ccc(/C=N/Nc2cccc3cccnc23)c(O)c1	36	-	21	38	-	-	21	-
CN1C(=O)/C(=C/c2ccc(-c3ccccc3[N+](=O)[O-])o2)SC1=Nc1ccc(Cl)c(C(=O)O)c1	-	-	30	72	-	-	-	79
O=C(Nc1nc2ccc(F)cc2s1)C1CCCO1 (stereo not given)	-	-	-	-	-	-	.	.
O=C(O)CSc1c(-c2ccccc2)c2cc(Cl)ccc2[nH]c1=O	-	-	-	-	-	-	.	.
Cc1cc(C)c(Nc2cc(S(=O)(=O)O)c(N)c3c2C(=O)c2ccccc2C3=O)c(C)c1	64	27	70	80	-	55	93	88
Cc1ccc(SC2=C(Sc3ccc(C)cc3)C(=O)c3ccccc3C2=O)cc1	-	-	22	71	-	-	-	-
Cc1ccc(C(=O)N(c2ccccc2)C2CC(C)N(C(=O)c3ccco3)c3ccccc32)cc1 (stereo not given)	-	-	-	-	-	-	.	.
O=C(CSc1nnc(-c2cccs2)n1C1CC1)NC1CCS(=O)(=O)C1 (stereo not given)	-	-	.	.	-	-	.	.
CN(CC(=O)Nc1cccc(F)c1)C(=O)c1cc(S(=O)(=O)N2CCCCC2)ccc1N1CCOCC1	-	-	-	-	-	-	.	.
CCO[C@@H]1OC(C(=O)N2CCOCC2)=C[C@H](c2cn(C(C)=O)c3ccccc23)[C@H]1CCCO	-	-	-	-	-	-	.	.
